Screening results as filed in PubChem BioAssay.
GPR151 activ – human GPR151 activation. activation, % at 11.2 µM. 650,000 tested, 1% active. PathHunter beta-arrestin GPR151 cells, luminescence. Q8TDV0; in the data active means activation above about 4.9%;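 further: 0% = median of compound wells and 100% = cells with positive control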
MITF inh – blocks human microphthalmia-associated transcription factor; O75030; AlphaScreen MITF homodimerization, bead proximity signal; inhibition, % at 2.6 µM; 650,000 tested, 0.91% active; in the data active means inhibition above about 50%;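 further: 0% = vehicle wells with protein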
Target sequence (O75030 whole entry, looked up): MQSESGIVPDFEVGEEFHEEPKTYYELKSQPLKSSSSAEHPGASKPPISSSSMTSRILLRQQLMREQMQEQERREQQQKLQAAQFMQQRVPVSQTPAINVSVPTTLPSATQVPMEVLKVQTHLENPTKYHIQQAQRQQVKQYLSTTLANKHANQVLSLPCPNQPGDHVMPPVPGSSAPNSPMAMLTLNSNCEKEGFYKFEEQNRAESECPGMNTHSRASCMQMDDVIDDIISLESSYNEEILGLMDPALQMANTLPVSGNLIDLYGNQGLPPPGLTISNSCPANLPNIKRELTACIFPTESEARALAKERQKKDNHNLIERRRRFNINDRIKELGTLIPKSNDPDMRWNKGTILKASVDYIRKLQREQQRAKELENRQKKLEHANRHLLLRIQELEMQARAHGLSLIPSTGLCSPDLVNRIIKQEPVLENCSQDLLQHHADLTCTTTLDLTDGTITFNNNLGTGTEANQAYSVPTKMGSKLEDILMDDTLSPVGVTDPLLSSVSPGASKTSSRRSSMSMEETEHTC
FBW7 act – activators of human E3 ligase FBW7 | Q969H0 | AlphaScreen FBW7–phospho-cyclin E peptide binding, activator screen | normalized activity (activation), % at 26.1 µM | 650,000 tested, 0.13% active | AID 1259310; in the data active means normalized activity above about 1.9%;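 further: purified mutant Fbw7 with reduced substrate affinity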
TEAD-YAP block – TEAD-YAP interaction inhibition; HEK-TIYL cells, TEAD-Gal4/YAP UAS-luciferase luminescence; 640,000 tested, 1.4% active; inhibition, % at 9.12 µM; AID 1259422; in the data active means inhibition above about 32%;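 further: 0% = median of test compound wells and 100% = reference inhibitor wells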
MITF inh conf – confirmation of human MITF inhibitors; shares compounds with MITF inh; AlphaScreen MITF homodimerization, biotin/His-MITF beads; inhibition, % at 2.6 µM; 4,700 tested, 16% active;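 active means inhibition above a cutoff derived from the DMSO control wells, cut at about 28% in these data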;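 further: 0% = MITF dimer wells with DMSO only; inhibitors lower the bead chemiluminescence by keeping MITF from dimerizing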
AlphaScreen DR – AlphaScreen optical interference, dose response counter-screen; shares compounds with MITF inh; AlphaScreen optical interference counterscreen, cell-free; IC50, µM; 480 tested, 6% active; call rule not given here
AlphaScreen intf2 – AlphaScreen optical interference, counter-screen | 4,700 tested, 7.6% active | LysRS AlphaScreen counterscreen, signal interference, triplicate | inhibition, % at 2.6 µM | shares compounds with MITF inh;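 active means inhibition above a cutoff derived from the DMSO control wells, cut at about 30% in these data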
* hit, by the source's call; x = no result shown. Shown are actives, neighbours in structure and some others; about 3.5% of the full set was active somewhere.

SMILES | GPR151 activ | MITF inh | FBW7 act | TEAD-YAP block | MITF inh conf | AlphaScreen intf2 | others
COCCNC(=O)c1ccc(Cn2c(SCc3cc(=O)n4cc(Cl)ccc4n3)nc3ccc(Br)cc3c2=O)cc1 | 0 | -7 | 0 | -3 | x | x
CC(C)NC(=O)/C(C#N)=C/c1ccc(-c2ccc([N+](=O)[O-])cc2Br)o1 | 1 | 73* | 0 | -18 | 77* | -20 | AlphaScreen DR=>7.1
CC(=O)OC1C2CC(C1Br)C(C(F)(F)F)(C(F)(F)F)N2 (configuration not stated) | 0 | 55* | 0 | -4 | -4 | -2
NS(=O)(=O)c1ccc(CCNC(=O)C(=O)Nc2ccc(F)cc2)cc1 | 1 | 10 | 0 | -17 | x | x
CC(C)n1cnc2c(NCc3nc4ccccc4[nH]3)nc(Nc3nc4ccccc4n3C)nc21 | 0 | 5 | 0 | 0 | x | x
CCN1CCN(C/C=C/c2ccccc2[N+](=O)[O-])CC1 | 0 | 60* | 0 | 10 | -1 | 2
COCCC1CCCCN1C(=O)CCC1(Cc2ccc(SC)cc2)CCC(=O)N1 (configuration not stated) | 0 | 9 | 0 | 1 | x | x
CC(=O)c1ccc(OCCN2CCN(C)CC2)cc1 | -1 | 66* | 0 | -3 | 11 | 20
Cn1cc(-c2ccc3cnc(Nc4ccc(-n5cnc(C(C)(C)C)n5)cc4)nc3c2)cn1 | 1 | -5 | 0 | 14 | x | x
C1CN(c2nc3nonc3nc2N2CCOCC2)CCO1 | 0 | 10 | 0 | 2 | x | x
COc1ccc(CNC(=O)COc2ccc(C)cc2)cc1 | -2 | 1 | 0 | -8 | x | x
CCOc1cccc(OCCCN2CCNCC2)c1 | 0 | 54* | 0 | -15 | -1 | -2
CCC(C)NC(=O)CSc1nc2ccccc2c(=O)n1CCCN1CCCCC1CC (configuration not stated) | 1 | -5 | 0 | 1 | x | x
CN(C)CCN(Cc1ccccc1)Cc1ccc([N+](=O)[O-])cc1 | 0 | 66* | 0 | -8 | 5 | 2
COc1cccc(OC)c1C(=O)N1CCN(Cc2ccccc2C(F)(F)F)CC1 | 0 | 52* | 0 | -3 | -17 | 8
COc1cccc(CN2CCN(Cc3cccc(Oc4ccccc4)c3)CC2)c1OC | 0 | 74* | 0 | -7 | 5 | 3
CC(C)n1cnc2c(Nc3ccccc3)nc(Nc3ccc(C(F)(F)F)cc3)nc21 | 1 | 9 | 0 | -8 | x | x
COc1ccc(O)c(/C=N/NC(=O)CNc2cccc(C)c2)c1 | 0 | -2 | 0 | 8 | x | x
CC(C)n1cnc2c(NC3CC3)nc(Nc3nccc4ccccc34)nc21 | 2 | 6 | 0 | 14 | x | x
COc1ccccc1CN1CCN(Cc2cccc(OC)c2OC)CC1 | 1 | 86* | 0 | -2 | 5 | 17
C=CCn1c(=NC(=O)c2ccco2)sc2cccc(OC)c21 | 0 | 15 | 0 | 8 | x | x
COc1cccc(OC)c1C(=O)Nc1ccc(NC(=O)c2ccccc2)cc1 | -1 | 3 | 1 | -4 | x | x
CCOC(=O)CSc1nn2c(=O)c(C)nnc2s1 | -1 | 3 | 0 | -4 | x | x
Cc1ccsc1CN1CCN(Cc2ccc3c(c2)OCO3)CC1 | 0 | 56* | 0 | 0 | 2 | 5
COc1ccc(CN2CCN(C(=O)c3c(OC)cccc3OC)CC2)c(OC)c1 | 2 | 12 | 0 | 2 | x | x
SMILES | GPR151 activ | MITF inh | FBW7 act | TEAD-YAP block | MITF inh conf | AlphaScreen intf2 | others
CCOC(=O)CCCCC(=O)c1[nH]c(=O)[nH]c1C | -2 | 115* | -1 | -3 | 118* | 99*
O=C(CN1CCN(CC(=O)c2ccco2)CC1)Nc1ccccc1F | 1 | 66* | 0 | -10 | 9 | 14
Cc1cccc(N2CCN(c3nc4ccccc4n4nnnc34)CC2)c1C | -1 | 4 | 0 | 0 | x | x
COc1ccc(CN2CCN(CCOc3ccc([N+](=O)[O-])c(C)c3)CC2)c(OC)c1OC | 0 | 83* | 0 | 6 | -2 | 9
COc1ccc2c(c1)CCC2C(=O)Nc1cc(Nc2ccccc2C(N)=O)ccn1 (configuration not stated) | 0 | -2 | 0 | 13 | x | x
C[C@H](c1ccccc1)n1c(=O)[nH]c2ncc(-c3ccc(C(=O)N4CCN(C)CC4)cc3)nc21 | -2 | 1 | 0 | 5 | x | x
O=[N+]([O-])c1ccc(-c2nsc3c(N4CCCC4)ncnc23)cc1 | 1 | 18 | 0 | -25 | x | x
CC1CCCC(C)N1C(=O)c1cc2n(n1)C(C(F)(F)F)CC(c1ccc(Cl)c(Cl)c1)N2 (configuration not stated) | -1 | 59* | 0 | -3 | -10 | -7
COc1ccccc1NC(=O)Cn1ncc2c(=O)oc3ccccc3c21 | -1 | 7 | 0 | 10 | x | x
Cc1[nH]c(=O)[nH]c1C(=O)CCCCC(=O)OCC(=O)c1ccc(Br)cc1 | 1 | 114* | -1 | 8 | 112* | 93*
NC(=O)c1cncc(-c2cccs2)c1 | 1 | 70* | 0 | 1 | 65* | 13 | AlphaScreen DR=>6.5
CC(C)C[C@H]1NC(=O)[C@H]2CN(Cc3ccc(F)c(F)c3)CCN2C1=O | 1 | -2 | 0 | -3 | x | x
COc1ccc(CN2CCC(N3CCN(c4ccccc4)CC3)CC2)cc1OC | -2 | 56* | 0 | 19 | -6 | -10
O=C(O)/C=C/C(=O)Nc1ccc(SC(F)F)cc1 | -1 | 56* | 0 | 1 | 0 | -10
COc1ccccc1-n1c(SCC(=O)NNC=O)nnc1-c1ccc(C)cc1 | -2 | 84* | 0 | -46 | 5 | 8
Cc1cc2nc(-c3cccc(NC(=O)C(C)C)c3C)oc2cc1C | 1 | -12 | 0 | 0 | x | x
COc1ccc([C@H]2C(C#N)=C(N)OC3=C2C(=O)CC(C)(C)C3)c([N+](=O)[O-])c1OC | 0 | 17 | 0 | -7 | x | x
CCCc1noc(CN2CCN(c3ccccc3F)CC2)n1 | -2 | 1 | 0 | -7 | x | x
CSc1ccc(CN2CCN(Cc3cccnc3)CC2)cc1 | 0 | 86* | 1 | 3 | 16 | 17
COc1ccc(OC)c(CN2CCN(C(=O)c3ccncc3)CC2)c1 | -1 | 74* | 0 | 0 | -11 | 1
CC(C(=O)N1CCCCC1)N(C)CC(=O)Nc1cccc(F)c1 (configuration not stated) | 1 | 64* | 1 | 8 | 12 | 7
Cn1c(SCC(=O)Nc2ccc(Cl)c([N+](=O)[O-])c2)nnc1C(F)(F)F | -1 | 11 | 0 | 0 | x | x
O=C(COc1ccccc1C(=O)OC1CCCC1=O)Nc1cccc(C(F)(F)F)c1 (configuration not stated) | 2 | 62* | 0 | 6 | 72* | 3 | AlphaScreen DR=>6.8
O=C(c1ccc(F)cc1)N1CCN(Cc2ccccc2C(F)(F)F)CC1 | 0 | 65* | 0 | -1 | -4 | -4
